The campaign covered roughly 2,300 compounds. About 1,500 (65%) were called active. No rule for the calls is given here. So high a share suggests a set chosen from earlier hits. This is one part of the list. Measured potencies and affinities stand elsewhere.
Experiment: replicating M. tuberculosis growth inhibition, dose response, non-replicating M. tuberculosis project, H37Rv (AID 492952);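 also: Mycobacterium tuberculosis grown in culture; growth inhibition read after a week of incubation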
Conditions: series mostly up to 50 µM

Row | Compound | outcome
1 | OCC1(CCOc2ccccc2)CCN(Cc2cc(Cl)ccc2O)CC1 | inactive
2 | O=[N+]([O-])c1ccc2nc(SCc3cn4ccccc4n3)[nH]c2c1 | inactive
3 | c1ccc(OCc2nn3c(-c4ccccn4)nnc3s2)cc1 | inactive
4 | O=[N+]([O-])c1ccc(-c2nc3ccc([N+](=O)[O-])cc3[nH]2)cc1 | inactive
5 | C/C(=N/NC(=O)c1cc2ccccc2cc1O)C1C(=O)c2ccccc2C1=O | inactive
6 | O=C(NCC1CCCCC1)c1ccc([N+](=O)[O-])cc1 | inactive
7 | Oc1ccc2cc(Br)ccc2c1CN1CCCC1 | inactive
8 | Nc1c(Cl)cc(Cl)cc1C(=O)OCC(=O)N1CCCC1 | inactive
9 | O=C(CCSc1ccc(Cl)cc1)NC1CCCC1 | inactive
10 | O=C(COC(=O)c1ccc(Br)o1)NC1CCCCC1 | inactive
11 | CCCOC(=O)NC1CCS(=O)(=O)C1 (configuration not stated) | inactive
12 | CCCCN(C/C=C/c1ccccc1OC)Cc1ccccc1 | inactive
13 | CCOC(=O)C1CCN(Cc2ccc(-c3ccccc3)cc2)CC1 | inactive
14 | CC(C)N=C1SC(CC(=O)Nc2ccccc2)C(=O)N1C(C)C (configuration not stated) | inactive
15 | O=C(COC(=O)c1ccccc1Br)Nc1ccccc1F | inactive
16 | CCOC(=O)C1=C(C)NC(=O)NC1c1ccc(-c2ccc(F)cc2)o1 (configuration not stated) | inactive
17 | Fc1ccc(-c2nnc(-c3ccc(F)cc3)o2)cc1 | inactive
18 | CCC(=O)c1ccc(OC(=O)c2ccc(Br)o2)cc1 | inactive
19 | CCC(C)(C)NC(=O)c1ccc(Br)o1 | inactive
20 | O=C(NC1CCCC1)c1nc2c(nnn2Cc2cccc(Cl)c2)c(=O)[nH]1 | inactive
21 | COc1ccc(O)c(C(=O)CC(=O)c2ccc(F)cc2)c1 | inactive
22 | NC(=O)c1cccnc1Nc1cccc(F)c1 | inactive
23 | c1ccc(-c2noc(CC3CCCCC3)n2)nc1 | inactive
24 | Sc1oc(-c2ccccc2)cc1C=Nc1ccccc1 | inactive
25 | COc1ccc(NC(=O)CO/N=C2/CCCc3nonc32)c(OC)c1 | inactive

Row | Compound | outcome
26 | O=C(N/N=C/c1ccccc1O)c1cccc(C(F)(F)F)c1 | inactive
27 | O=C(N/N=C/c1cc(Br)cc(Br)c1O)c1cccc(N2CCCC2=O)c1 | inactive
28 | O=C(COC(=O)c1ccccc1)NC12CC3CC(CC(C3)C1)C2 | inactive
29 | CCCNC(=O)OCC12CC3CC(CC(C3)C1)C2 | inactive
30 | CCCCCCCC(=O)N/N=C(\C)c1ccc(O)cc1O | inactive
31 | CSC1=N/C(=C\c2ccc(Br)o2)C(=O)S1 | inactive
32 | CC(=O)Nc1cccc(-c2nc3ccccc3c(=O)o2)c1 | inactive
33 | O=C(NNC1CC(=O)N(c2ccccc2)C1=O)c1ccco1 (configuration not stated) | inactive
34 | O=C(N/N=C/c1cn[nH]c1-c1ccccc1)c1ccco1 | inactive
35 | N[C@@H](Cc1ccccc1)c1nnc(SC/C=C/c2ccccc2)o1 | inactive
36 | O=C(NCCc1ccccc1)c1nc(-c2cccs2)no1 | inactive
37 | O=[N+]([O-])c1cncc([N+](=O)[O-])c1Nc1cccc(O)c1 | inactive
38 | O=S(=O)(NCc1cccnc1)c1ccc(Cl)c(Cl)c1Cl | inactive
39 | Clc1ccc(SCCOCCN2CCc3ccccc3C2)cc1 | inactive
40 | Clc1ccc(OCCCCN2CCc3ccccc3C2)cc1 | inactive
41 | CC1=NN(C(=O)c2ccccc2Cl)C(O)(c2ccccc2)C1 (configuration not stated) | inactive
42 | CC1=NN(C(=O)c2ccccc2)C(O)(c2ccc(Br)cc2)C1 (configuration not stated) | inactive
43 | CCc1ccc(N2C(=O)CC(N3CCC(C(=O)OC)CC3)C2=O)cc1 (configuration not stated) | inactive
44 | CCCCCCOc1ccc(N2C(=O)CC(N3CCN(C(=O)c4ccco4)CC3)C2=O)cc1 (configuration not stated) | inactive
45 | COc1ccc(OC(=O)C2CC(=O)N(c3ccc(C)cc3)C2)cc1 (configuration not stated) | inactive
46 | CCOc1ccc(N2CC(=O)Nc3ccccc3NCC2=O)cc1 | inactive
47 | CCCOc1ccc(N2C(=O)CC(N3CCCC(C(=O)N4CCCC4)C3)C2=O)cc1 (configuration not stated) | inactive
48 | C#CCOc1coc(COC(=O)c2ccccc2)cc1=O | inactive
49 | CSC1=N/C(=C\c2ccc3c(c2)OCO3)C(=O)S1 | inactive
50 | O=C1CC(N2CCC(c3nc4ccccc4o3)CC2)C(=O)N1 (configuration not stated) | inactive

Row | Compound | outcome
51 | NC(=O)/C(=N\OC(=O)c1ccco1)c1nc(-c2ccc(Br)cc2)cs1 | inactive
52 | Cc1[nH]n(-c2ccccc2)c(=O)c1C=Nc1cnc2ccccc2c1 | inactive
53 | C/C(=N\NC(=O)CCc1ccccc1)C1C(=O)c2ccccc2C1=O | inactive
54 | CC(C)(C)c1ccc(S(=O)(=O)NNC(=O)c2cc3ccccc3[nH]2)cc1 | inactive
55 | Cc1ccc(S(=O)(=O)NCc2ccc(C(=O)NCCCN3CCC(Cc4ccccc4)CC3)cc2)cc1 | inactive
56 | CN(C)CCC(=O)N1c2ccccc2Sc2ccc(C(F)(F)F)cc21 | inactive
57 | Oc1ccc(Br)cc1-c1ccn[nH]1 | inactive
58 | Cc1ccc(C(C)NC(=O)c2cc3ccccc3oc2=O)cc1C (configuration not stated) | inactive
59 | CC(NC(=O)c1cc2ccccc2oc1=O)c1ccccc1 (configuration not stated) | inactive
60 | O=C(NC1CCOc2ccccc21)c1ccc(Cl)nc1 (configuration not stated) | inactive
61 | CCOc1ccc(NC(=O)COc2ccc3c(c2)OCO3)cc1 | inactive
62 | O=C(Nc1ccc([N+](=O)[O-])cc1)c1ccc(Cn2cc([N+](=O)[O-])cn2)cc1 | inactive
63 | C=CCOc1ccc(CNCCO)cc1OCC | inactive
64 | CC(C)(C)c1cc(CN2CCN(CCO)CC2)cc(C(C)(C)C)c1O | inactive
65 | CCn1c(O)c(C(=O)CC2NCCc3ccccc32)c(=O)n(CC)c1=S (configuration not stated) | inactive
66 | O=C(NNc1nc2ccccc2s1)Nc1ccc(F)cc1 | inactive
67 | Cc1ccc(CNC(=O)c2cnccn2)cc1 | inactive
68 | Cc1ccc2nc(NC(=O)COC(=O)c3ccc(Br)o3)sc2c1 | inactive
69 | CCN(CC)c1ccc(NC2CC(=O)N(CCc3ccc(OC)cc3)C2=O)cc1 (configuration not stated) | inactive
70 | CC(C)(C)c1csc(NC(=O)c2ccccc2O)n1 | inactive
71 | O=C(NCc1ccc2c(c1)OCO2)c1ccc(Cl)s1 | inactive
72 | CCCNC(=O)N1CCC(c2ccc3c(c2)OCO3)CC1 | inactive
73 | Cc1ccc(NC(=O)COc2ccc3c(c2)CCC3)nc1 | inactive
74 | O=C(CN1CCN(c2ccccc2O)CC1)Nc1ccc2c(c1)CCC2 | inactive
75 | O=C1C=CC(=O)N1N(c1ccccc1)c1ccccc1 | inactive

Row | Compound | outcome
76 | COc1ccc(C(=O)NNC2=C(C(=O)C(F)(F)F)CCC2)cc1 | inactive
77 | CC1C/C(=N/N2C(=O)CSC2=S)CC(C)(C)C1 (configuration not stated) | inactive
78 | O=C(CN1CCN(c2ccc([N+](=O)[O-])cc2)CC1)Nc1ccccn1 | inactive
79 | Fc1ccc(N2CCN(Cc3nnc(-c4ccccc4)o3)CC2)cc1 | inactive
80 | O=C1CC(N2CCN(c3ccc(F)cc3)CC2)C(=O)N1Cc1ccccc1 (configuration not stated) | inactive
81 | O=C1CCCC(O)=C1C=Nc1ccc2c(c1)oc1ccccc12 | inactive
82 | CCOC(=O)c1ccc(N=CC2=C(O)CC(C)(C)CC2=O)cc1 | inactive
83 | C/C(=N\NC(=O)c1nn(C)cc1Cl)c1ccncc1 | inactive
84 | O=C(Nc1ccc(Cl)cc1)C1CCCC1 | inactive
85 | CSc1nc(=S)cc(C)[nH]1 | inactive
86 | CCOC(=O)Cn1cc(C#N)c2ccccc21 | inactive
87 | CSc1nnc(Cc2ccc3c(c2)OCO3)o1 | inactive
88 | CC(C)c1ccc(OCC(=O)NC2=NCCS2)cc1 | inactive
89 | O=S(=O)(Nc1nccs1)c1ccc(NCc2cc(Br)cc(Br)c2O)cc1 | inactive
90 | COc1cc(C=O)ccc1OCCOCCOc1ccc(Cl)cc1 | inactive
91 | Cc1cccnc1NC(=O)C1COc2ccccc2O1 (configuration not stated) | inactive
92 | CC(=O)c1cccc(NC(=O)C2COc3ccccc3O2)c1 (configuration not stated) | inactive
93 | COc1ccc(NC(=O)C2COc3ccccc3O2)cc1 (configuration not stated) | inactive
94 | CCc1ccccc1NC(=O)C1COc2ccccc2O1 (configuration not stated) | inactive
95 | Cc1ccccc1NC(=O)C1COc2ccccc2O1 (configuration not stated) | inactive
96 | O=C(COC(=O)c1ccccc1)NCc1cccs1 | inactive
97 | CCN(CC)C(=O)c1sc2nc(-c3ccccc3)ccc2c1N | inactive
98 | C=CCn1c(O)c(C(C)=Nc2ccc(C(=O)OCC)cc2)c(=O)[nH]c1=O | inactive
99 | Cc1cc(C)c2c(=O)n(CC(=O)Nc3cccc(Cl)c3C)sc2n1 | inactive
100 | CC1CCc2c(sc3nc(CSc4ncn[nH]4)[nH]c(=O)c23)C1 (configuration not stated) | inactive

Row | Compound | outcome
101 | Cc1ccc(CC(=O)Nc2ccc(Cl)cn2)cc1 | inactive
102 | Cc1ccc(NC(=O)CN(C)CC(=O)Nc2ccc(F)c(Cl)c2)cc1 | inactive
103 | COc1ccc(N2C(=O)CC(Sc3nc4ccccc4s3)C2=O)cc1OC (configuration not stated) | inactive
104 | Cc1nc2ccc(NC(=O)COc3cccc(F)c3)cc2s1 | inactive
105 | N#Cc1cc(N)ccc1-n1cccc1 | inactive
106 | CCN1C(=O)CC(N2CCC(c3nc4ccccc4[nH]3)CC2)C1=O (configuration not stated) | inactive
107 | CC(C)(C)NCc1cc(Br)ccc1OCc1cccs1 | inactive
108 | CCCCOC(=O)c1ccc(OC(=O)c2cccnc2)cc1 | inactive
109 | CC(C)CN1C(=O)/C(=C(/C#N)C(=O)NC2CCCCC2)c2ccccc21 | inactive
110 | CC1(c2nnc(-c3ccc(F)cc3)o2)CC(c2cccc(Cl)c2)=NO1 (configuration not stated) | inactive
111 | COc1cccc2sc(Nc3nnc(-c4cccs4)o3)nc12 | inactive
112 | CC(C)(C)c1ccc2c(c1)OC(C(=O)N/N=C\c1ccccn1)CO2 (configuration not stated) | inactive
113 | CCCOC(=O)c1cc(-c2ccc(C=O)o2)ccc1Cl | inactive
114 | O=C(NNC(=O)C12CC3CC(CC(C3)C1)C2)c1cnccn1 | inactive
115 | O=C(COC(=O)CC12CC3CC(CC(C3)C1)C2)Nc1cccnc1Cl | inactive
116 | O=C(NC(=S)Nn1cnc2c(cnn2-c2ccccc2)c1=O)c1ccccc1 | inactive
117 | CCC(C)c1ccc(O)c(/C=N/O)c1 (configuration not stated) | inactive
118 | CSc1ccccc1C(=O)NCc1ccc(S(N)(=O)=O)cc1 | inactive
119 | O=C(CCC1CCCCC1)NCc1ccc(F)cc1 | inactive
120 | CCOc1cccc2cc(C(=O)NCc3ccccc3)c(=N)oc12 | inactive
121 | C/C(=N\NC(=O)c1ccc(CN2CCc3ccccc3C2)cc1)c1ccccc1O | inactive
122 | O=C(Cc1ccc(F)cc1)Nc1ccc(Cl)cn1 | inactive
